Test results as given in PubChem BioAssay (NCI).
This is part of a sample that, as a whole, favours compounds with a hit. Of some 83,000 tested, about 20% had one in any assay.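 Interpretation: 100, growth as untreated; towards 0, rising growth inhibition; 0, no net growth; 0 to -100, cell death. Compounds scoring below 10 were considered active.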 The source made the active and inactive calls.

Tests used:
Assay in all cases: NCI-60 one-dose screen, 48 h (100 = growth as untreated, 0 = no growth, -100 = all killed)
Details in all cases: 10 µM
SR leukemia = system: SR leukemia
RPMI-8226 leukemia = system: RPMI-8226 leukemia
OVCAR-8 ovarian = system: OVCAR-8 ovarian
OVCAR-5 ovarian = system: OVCAR-5 ovarian
OVCAR-4 ovarian = system: OVCAR-4 ovarian
SK-OV-3 ovarian = system: SK-OV-3 ovarian
OVCAR-3 ovarian = system: OVCAR-3 ovarian
HS 578T breast = system: HS 578T breast
NCI/ADR-RES ovarian = system: NCI/ADR-RES ovarian
T-47D breast = system: T-47D breast
BT-549 breast = system: BT-549 breast
MDA-MB-435 melanoma = system: MDA-MB-435 melanoma
SW-620 colon = system: SW-620 colon
MCF7 breast = system: MCF7 breast
HCT-116 colon = system: HCT-116 colon
HCC-2998 colon = system: HCC-2998 colon
KM12 colon = system: KM12 colon

Measured: growth

Oc1ccc(Cn2cc3c(c2-c2ccccc2)CCc2cnoc2-3)cc1
inactive: SR leukemia 76.8% | RPMI-8226 leukemia 82.1% | OVCAR-8 ovarian 100% | OVCAR-5 ovarian 105% | OVCAR-4 ovarian 95.8% | SK-OV-3 ovarian 94.4% | OVCAR-3 ovarian 107% | HS 578T breast 106% | NCI/ADR-RES ovarian 86.2% | T-47D breast 78.4% | BT-549 breast 101% | MDA-MB-435 melanoma 72.7% | SW-620 colon 98% | MCF7 breast 105% | HCT-116 colon 92.7% | HCC-2998 colon 102% | KM12 colon 91.5%

CCc1c(C(=O)NCc2c(O)ccc3cccc(O)c23)[nH]c(C)c1C(C)=O
inactive: SR leukemia 30.5% | RPMI-8226 leukemia 15.3% | OVCAR-8 ovarian 38.4% | OVCAR-5 ovarian 90.4% | OVCAR-4 ovarian 27.6% | SK-OV-3 ovarian 62.2% | OVCAR-3 ovarian 12.6% | HS 578T breast 35% | NCI/ADR-RES ovarian 29.2% | BT-549 breast 34.5% | MDA-MB-435 melanoma 35.1% | SW-620 colon 68.7% | MCF7 breast 11.6% | HCT-116 colon 42.3% | HCC-2998 colon 47.9%
active: T-47D breast 9.15%

CCCc1c(CC)c(=N)c2ccccc2n1C
inactive: OVCAR-8 ovarian 76.1% | OVCAR-5 ovarian 100% | OVCAR-4 ovarian 79.7% | SK-OV-3 ovarian 91.3% | OVCAR-3 ovarian 85% | HS 578T breast 76.5% | NCI/ADR-RES ovarian 78.6% | T-47D breast 73% | BT-549 breast 81.8% | SW-620 colon 57.8% | MCF7 breast 32% | HCT-116 colon 27.7% | HCC-2998 colon 15.5%
active: SR leukemia -27.5% | RPMI-8226 leukemia -17% | MDA-MB-435 melanoma 7.61%

Nc1nsc(C(=O)c2ccc(O)cc2)n1
inactive: SR leukemia 99.2% | RPMI-8226 leukemia 90.7% | OVCAR-8 ovarian 91.1% | OVCAR-5 ovarian 93.6% | OVCAR-4 ovarian 105% | SK-OV-3 ovarian 92.8% | OVCAR-3 ovarian 95.2% | HS 578T breast 98.1% | NCI/ADR-RES ovarian 103% | T-47D breast 94.2% | BT-549 breast 102% | MDA-MB-435 melanoma 104% | SW-620 colon 108% | MCF7 breast 99.3% | HCT-116 colon 94.8% | HCC-2998 colon 98.7% | KM12 colon 100%

CCn1nc(-c2ccccn2)c2cccnc2c1=S
inactive: SR leukemia 61.6% | RPMI-8226 leukemia 55.2% | OVCAR-8 ovarian 79.5% | OVCAR-5 ovarian 97% | OVCAR-4 ovarian 26.5% | SK-OV-3 ovarian 94.7% | OVCAR-3 ovarian 15.4% | HS 578T breast 96.6% | NCI/ADR-RES ovarian 91.5% | T-47D breast 42% | BT-549 breast 104% | MDA-MB-435 melanoma 81.2% | SW-620 colon 79.4% | HCT-116 colon 17.1% | HCC-2998 colon 72.4% | KM12 colon 72.8%
active: MCF7 breast 7.88%

COc1ccc(Cn2cc3c(c2-c2cc(OC)c(OC)c(OC)c2)CCc2cnoc2-3)cc1[N+](=O)[O-]
inactive: SR leukemia 22% | RPMI-8226 leukemia 27.9% | OVCAR-8 ovarian 48.7% | OVCAR-5 ovarian 58.6% | OVCAR-4 ovarian 47% | T-47D breast 40% | BT-549 breast 51.9% | SW-620 colon 26.6% | MCF7 breast 26.6% | HCT-116 colon 19.4% | HCC-2998 colon 18% | KM12 colon 24.7%
active: SK-OV-3 ovarian -12.7% | OVCAR-3 ovarian -23.6% | HS 578T breast 3.07% | NCI/ADR-RES ovarian 5.02% | MDA-MB-435 melanoma -53.9%

C#CCn1c(-c2cccc(OCCCCl)c2)nc2c1c(=O)n(C)c(=O)n2C
inactive: SR leukemia 43.6% | RPMI-8226 leukemia 10.5% | OVCAR-8 ovarian 54.8% | OVCAR-5 ovarian 98.9% | OVCAR-4 ovarian 57% | SK-OV-3 ovarian 93.7% | OVCAR-3 ovarian 58.1% | HS 578T breast 99% | NCI/ADR-RES ovarian 66.1% | T-47D breast 18% | BT-549 breast 13.8% | MDA-MB-435 melanoma 78.9% | SW-620 colon 95% | MCF7 breast 84.7% | HCT-116 colon 51.9% | HCC-2998 colon 104% | KM12 colon 56.5%

Nc1ccn([C@@H]2O[C@H](COP(=O)(O)O[C@@H]3C[C@H](n4cc(F)c(=O)[nH]c4=O)O[C@@H]3COP(=O)(O)O[C@@H]3C[C@H](n4cc(F)c(=O)[nH]c4=O)O[C@@H]3COP(=O)(O)O[C@@H]3C[C@H](n4cc(F)c(=O)[nH]c4=O)O[C@@H]3COP(=O)(O)O[C@@H]3C[C@H](n4cc(F)c(=O)[nH]c4=O)O[C@@H]3COP(=O)(O)O[C@@H]3C[C@H](n4cc(F)c(=O)[nH]c4=O)O[C@@H]3COP(=O)(O)O[C@@H]3C[C@H](n4cc(F)c(=O)[nH]c4=O)O[C@@H]3COP(=O)(O)O[C@@H]3C[C@H](n4cc(F)c(=O)[nH]c4=O)O[C@@H]3COP(=O)(O)O[C@@H]3C[C@H](n4cc(F)c(=O)[nH]c4=O)O[C@@H]3COP(=O)(O)O[C@@H]3C[C@H](n4cc(F)c(=O)[nH]c4=O)O[C@@H]3COP(=O)(O)O[C@@H]3C[C@H](n4cc(F)c(=O)[nH]c4=O)O[C@@H]3COP(=O)(O)OCCOCCOCCOCCOCCOCCO)[C@H](O)C2O)c(=O)n1 (stereo partly specified)
inactive: SR leukemia 44.3% | RPMI-8226 leukemia 50.1% | OVCAR-8 ovarian 40.7% | OVCAR-5 ovarian 89.9% | OVCAR-4 ovarian 84% | SK-OV-3 ovarian 32% | OVCAR-3 ovarian 64.5% | HS 578T breast 111% | NCI/ADR-RES ovarian 39.5% | T-47D breast 80.5% | BT-549 breast 48.7% | MDA-MB-435 melanoma 61.4% | SW-620 colon 58.2% | MCF7 breast 19.4% | HCT-116 colon 20.4% | HCC-2998 colon 50.4% | KM12 colon 47%

C=C1C(=O)O[C@H]2[C@H]1CC/C(COC(=O)OCCCCCOC(=O)OC/C1=C/CC[C@@]3(C)O[C@H]3[C@H]3OC(=O)C(=C)[C@@H]3CC1)=C\CC[C@@]1(C)O[C@@H]21
inactive: SK-OV-3 ovarian 54.6% | HS 578T breast 33.8% | NCI/ADR-RES ovarian 42.5%
active: SR leukemia -20.1% | RPMI-8226 leukemia -3.28% | OVCAR-8 ovarian -4.61% | OVCAR-5 ovarian -36.2% | OVCAR-4 ovarian -43% | OVCAR-3 ovarian -97.5% | T-47D breast -45% | BT-549 breast -72.7% | MDA-MB-435 melanoma -13% | SW-620 colon -54.3% | MCF7 breast -75.8% | HCT-116 colon -95.9% | HCC-2998 colon -60.8% | KM12 colon 5.59%

COc1ccc(-c2nnc(SCC(=O)c3ccccc3)o2)cc1
inactive: SR leukemia 100% | RPMI-8226 leukemia 89% | OVCAR-8 ovarian 109% | OVCAR-5 ovarian 100% | OVCAR-4 ovarian 108% | SK-OV-3 ovarian 102% | OVCAR-3 ovarian 105% | HS 578T breast 103% | NCI/ADR-RES ovarian 91.9% | T-47D breast 86.3% | BT-549 breast 74.9% | MDA-MB-435 melanoma 101% | SW-620 colon 102% | MCF7 breast 104% | HCT-116 colon 78.9% | HCC-2998 colon 86.1% | KM12 colon 98.3%

O=c1cc(CSc2nnc(-c3ccccc3)n2-c2ccc(F)cc2)c2ccc3ccccc3c2o1
inactive: SR leukemia 88.5% | RPMI-8226 leukemia 101% | OVCAR-8 ovarian 93% | OVCAR-5 ovarian 94% | OVCAR-4 ovarian 99.2% | SK-OV-3 ovarian 99.7% | OVCAR-3 ovarian 97.5% | HS 578T breast 103% | NCI/ADR-RES ovarian 84.3% | T-47D breast 76.7% | BT-549 breast 102% | MDA-MB-435 melanoma 112% | SW-620 colon 104% | MCF7 breast 99.5% | HCT-116 colon 86.5% | HCC-2998 colon 86.9% | KM12 colon 95.8%

COC(=O)c1ccc(Cn2ccc(=O)[nH]c2=O)cc1
inactive: SR leukemia 94.1% | RPMI-8226 leukemia 106% | OVCAR-8 ovarian 115% | OVCAR-5 ovarian 104% | OVCAR-4 ovarian 109% | SK-OV-3 ovarian 116% | OVCAR-3 ovarian 130% | HS 578T breast 121% | NCI/ADR-RES ovarian 110% | T-47D breast 107% | BT-549 breast 113% | MDA-MB-435 melanoma 105% | SW-620 colon 110% | MCF7 breast 99.2% | HCT-116 colon 104% | HCC-2998 colon 106% | KM12 colon 103%

COCc1cc2c(cc1Br)OCO2
inactive: SR leukemia 106% | RPMI-8226 leukemia 95.1% | OVCAR-8 ovarian 98.8% | OVCAR-5 ovarian 92.5% | OVCAR-4 ovarian 111% | SK-OV-3 ovarian 95.3% | OVCAR-3 ovarian 111% | HS 578T breast 101% | NCI/ADR-RES ovarian 88.7% | T-47D breast 98.4% | BT-549 breast 105% | MDA-MB-435 melanoma 108% | SW-620 colon 103% | MCF7 breast 96.4% | HCT-116 colon 98.6% | HCC-2998 colon 95.9% | KM12 colon 104%

O=C(O)c1ccccc1C(=O)c1cccc2c(F)cccc12
inactive: SR leukemia 115% | RPMI-8226 leukemia 104% | OVCAR-8 ovarian 99% | OVCAR-5 ovarian 110% | OVCAR-4 ovarian 98.4% | SK-OV-3 ovarian 109% | OVCAR-3 ovarian 117% | HS 578T breast 126% | NCI/ADR-RES ovarian 104% | T-47D breast 94.5% | BT-549 breast 103% | MDA-MB-435 melanoma 112% | SW-620 colon 106% | MCF7 breast 93.5% | HCT-116 colon 103% | HCC-2998 colon 105% | KM12 colon 111%

NCCNc1ccc2cc(-c3nc4ccccc4[nH]3)c(=O)oc2c1
inactive: SR leukemia 86.2% | RPMI-8226 leukemia 95.7% | OVCAR-8 ovarian 98.2% | OVCAR-5 ovarian 101% | OVCAR-4 ovarian 86.1% | SK-OV-3 ovarian 104% | OVCAR-3 ovarian 98.7% | HS 578T breast 91.6% | NCI/ADR-RES ovarian 95.1% | T-47D breast 82.2% | BT-549 breast 84.9% | MDA-MB-435 melanoma 101% | SW-620 colon 103% | MCF7 breast 80.9% | HCT-116 colon 93.9% | HCC-2998 colon 97.9% | KM12 colon 99.8%

CCC1(C)OC(=O)NC1=O (stereo unspecified)
inactive: SR leukemia 115% | RPMI-8226 leukemia 96.6% | OVCAR-8 ovarian 105% | OVCAR-5 ovarian 97.1% | OVCAR-4 ovarian 112% | SK-OV-3 ovarian 84% | OVCAR-3 ovarian 112% | HS 578T breast 109% | NCI/ADR-RES ovarian 95.9% | T-47D breast 93.8% | BT-549 breast 93.3% | MDA-MB-435 melanoma 112% | SW-620 colon 110% | MCF7 breast 97.7% | HCT-116 colon 87.7% | HCC-2998 colon 99% | KM12 colon 107%

CCCOCC(O)CNCCN (stereo unspecified)
inactive: SR leukemia 99.2% | RPMI-8226 leukemia 101% | OVCAR-8 ovarian 102% | OVCAR-5 ovarian 100% | OVCAR-4 ovarian 102% | SK-OV-3 ovarian 97.4% | OVCAR-3 ovarian 121% | HS 578T breast 112% | NCI/ADR-RES ovarian 123% | T-47D breast 103% | BT-549 breast 110% | MDA-MB-435 melanoma 98.5% | SW-620 colon 98.9% | MCF7 breast 97.4% | HCT-116 colon 104% | HCC-2998 colon 131%
